Reference: PubChem BioAssay AID1159580 (chemical genetic matrix, 2015)
Several values for one entry are separate records, joined by “and”; a condition that tells them apart may be missing. Identical values can stand only once. Out of some 5,500 compounds screened, about 2,000 (36%) were called active. Roughly 18% stayed inconclusive and do not appear here. No stated cut-off is given here; in the data, active means normalized growth mostly below about 0.91 (no sharp cut-off); inconclusive means no clear call, values can overlap the other calls; inactive means mostly above about 0.92. This is one part of the list.

Test: chemical genetic growth profiling, strain panel (AID 1159580);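 further: tested at 20 µM; growth read once vehicle control cultures reached saturation at 30 °C; 1 = growth at the plate median or of vehicle wells; lower values mean less growth of the strain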
Details: S. cerevisiae deletion strains, growth OD

Measured: normalized growth

S=P(N1CC1)(N1CC1)N1CC1
inactive: locus YAL013W, strain DEP1, hits give low values 1.01 | locus YAL021C, strain ccr4, hits give low values 1 | locus YAL026C, strain drs2, hits give low values 1.01 | locus YAL030W, strain snc1, hits give low values 0.996 | locus YBL061C, strain skt5, hits give low values 1.01 | locus YBR009C, strain hhf1, hits give low values 1.01 | locus YBR021W, strain FUR4, hits give low values 0.946 | locus YBR023C, strain chs3, hits give low values 1.02 | locus YBR171W, strain sec66, hits give low values 1.01 | locus YBR229C, strain ROT2, hits give low values 1.01 | locus YBR231C, strain swc5, hits give low values 1.01 | locus YBR279W, strain paf1, hits give low values 0.999 | locus YCL011C, strain gbp2, hits give low values 1.01 | locus YCL016C, strain dcc1, hits give low values 0.999 | locus YCL029C, strain bik1, hits give low values 1.01 | locus YCL061C, strain MRC1, hits give low values 1 | locus YCL069W, strain vba3, hits give low values 1.01 | locus YCR088W, strain abp1, hits give low values 1.02 | locus YDL005C, strain med2, hits give low values 1.01 | locus YDL035C, strain GPR1, hits give low values 1.02 | locus YDL040C, strain nat1, hits give low values 1.01 | locus YDL074C, strain BRE1, hits give low values 1.01 | locus YDL101C, strain DUN1, hits give low values 1.01 | locus YDL134C, strain PPH21, hits give low values 1 | locus YDL192W, strain arf1, hits give low values 0.995 | locus YDR001C, strain nth1, hits give low values 1.01 | locus YDR069C, strain doa4, hits give low values 0.997 | locus YDR101C, strain arx1, hits give low values 0.997 | locus YDR137W, strain rgp1, hits give low values 1.02 | locus YDR150W, strain NUM1, hits give low values 1 | locus YDR159W, strain sac3, hits give low values 1 | locus YDR162C, strain NBP2, hits give low values 1.01 | locus YDR195W, strain ref2 0.971 | locus YDR297W, strain sur2, hits give low values 1 | locus YDR318W, strain mcm21, hits give low values 1.01 | locus YDR334W, strain swr1, hits give low values 1.01 | locus YDR335W, strain msn5, hits give low values 1 | locus YDR388W, hits give low values 1.01 | locus YDR392W, strain spt3, hits give low values 1.03 | locus YDR502C, strain sam2, hits give low values 0.996 | locus YEL003W, strain gim4, hits give low values 1 | locus YEL037C, strain rad23, hits give low values 1 | locus YEL061C, strain CIN8 (second series), hits give low values 1 | locus YEL061C, strain CIN8, hits give low values 1.01 | locus YER015W, strain faa2, hits give low values 1 | locus YER016W, strain bim1, hits give low values 1 | locus YER110C, hits give low values 1.01 | locus YER111C, strain swi4, hits give low values 0.99 | locus YER155C, strain BEM2 (second series), hits give low values 1.03 | locus YER155C, strain BEM2, hits give low values 1 | locus YER167W, strain BCK2, hits give low values 1.01 | locus YFR010W, strain ubp6, hits give low values 1.01 | locus YGL078C, strain dbp3, hits give low values 0.999 | locus YGL086W, strain mad1, hits give low values 1 | locus YGL167C, strain pmr1, hits give low values 1.01 | locus YGL173C, strain kem1, hits give low values 1.02 | locus YGL227W, strain vid30, hits give low values 1.01 | locus YGL240W, strain doc1, hits give low values 1.01 | locus YGL248W, strain PDE1, hits give low values 1.01 | locus YGL253W, strain hxk2, hits give low values 1.02 | locus YGR078C, strain PAC10, hits give low values 1.01 | locus YGR135W, strain pre9, hits give low values 0.996 | locus YGR229C, strain SMI1, hits give low values 0.971 | locus YGR252W, strain gcn5, hits give low values 0.985 | locus YHR013C, strain ard1, hits give low values 0.997 | locus YHR027C, strain rpn1, hits give low values 0.997 | locus YHR030C, strain SLT2, hits give low values 1.01 and 0.994 | locus YHR079C, strain IRE1 (second series), hits give low values 1 | locus YHR079C, strain IRE1, hits give low values 0.985 | locus YHR094C, strain hxt1, hits give low values 1 | locus YHR129C, strain ARP1, hits give low values 1.03 | locus YHR142W, strain chs7, hits give low values 1 | locus YHR200W, strain rpn10, hits give low values 0.997 | locus YIL066C, strain RNR3, hits give low values 1.02 | locus YIL073C, strain SPO22, hits give low values 0.993 | locus YIL125W, strain kgd1, hits give low values 1.01 | locus YIR030C, strain dcg1, hits give low values 1.02 | locus YJL092W, strain hpr5, hits give low values 1 | locus YJL095W, strain BCK1 (second series), hits give low values 1.01 | locus YJL095W, strain BCK1, hits give low values 1.02 and 1.01 | locus YJL115W, strain asf1, hits give low values 1.01 | locus YJL129C, strain trk1, hits give low values 1.02 | locus YJL134W, strain LCB3, hits give low values 1.01 | locus YJL154C, strain vps35, hits give low values 1.01 | locus YJL164C, strain tpk1, hits give low values 1.01 | locus YJL166W, strain qcr8, hits give low values 1.01 | locus YJL168C, strain set2, hits give low values 0.999 | locus YJL187C, strain SWE1 (second series), hits give low values 1.01 | locus YJR043C, strain POL32, hits give low values 1 | locus YJR066W, strain TOR1, hits give low values 0.976 | locus YJR075W, strain HOC1, hits give low values 1.01
